Screens: PubChem, National Center for Advancing Translational Sciences (NCATS)
AmpC no deterg: inhibitors of E. coli AmpC beta-lactamase without detergent; P00811; AmpC nitrocefin hydrolysis, absorbance 480 nm, 0.0001% Triton; Potency, µM (highest dose often 57.1 µM), for inactives: at the top dose activity change, negative = inhibition, most hits filed as inhibitors; hit rate 0.52% among 330,000; AID 485341;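 note: plate controls were no compound for no effect and no enzyme for full effect; nearly all actives have a fitted effect of over 20% in size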
Target sequence (P00811 whole entry, looked up): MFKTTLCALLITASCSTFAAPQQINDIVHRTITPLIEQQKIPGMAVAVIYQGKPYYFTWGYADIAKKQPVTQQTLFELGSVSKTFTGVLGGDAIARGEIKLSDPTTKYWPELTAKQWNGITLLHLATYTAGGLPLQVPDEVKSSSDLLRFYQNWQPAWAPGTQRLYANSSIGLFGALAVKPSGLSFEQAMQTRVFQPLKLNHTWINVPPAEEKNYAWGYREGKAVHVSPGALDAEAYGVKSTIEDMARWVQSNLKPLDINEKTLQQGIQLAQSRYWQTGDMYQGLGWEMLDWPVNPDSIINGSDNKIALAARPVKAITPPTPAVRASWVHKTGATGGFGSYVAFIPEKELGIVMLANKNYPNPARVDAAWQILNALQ
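AmpC (5.3 nM in the dispensed reagent) in 20 mM phosphate pH 7.0 with 0.01% (detergent screen) or 0.0001% Triton X-100 was preincubated with compounds for 15 min at room temperature. Nitrocefin was then added from an 800 uM solution, and hydrolysis was followed at 480 nm.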
AmpC detergent: blocks E. coli AmpC beta-lactamase in detergent assay; P00811; AmpC hydrolysis of nitrocefin, absorbance 480 nm, 0.01% Triton; Potency, µM (doses to about 114 µM), without a hit: at the highest dose activity change, negative = inhibition, most hits filed as inhibitors; hit rate 0.041% among 370,000; AID 485294;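 note: 0% = no-compound wells and -100% = no-enzyme wells; nearly all actives have a fitted effect of over 25% in size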
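AmpC (5.3 nM in the dispensed reagent) in 20 mM phosphate pH 7.0 with 0.01% (detergent screen) or 0.0001% Triton X-100 was preincubated with compounds for 15 min at room temperature. Nitrocefin was then added from an 800 uM solution, and hydrolysis was followed at 480 nm.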
Sm TGR inh: S. mansoni TGR enzyme inhibition. Q962Y6. purified TGR, DTNB reduction, TNB absorbance 405 nm. Potency, µM (top dose mostly 114 µM), inactives show top-dose activity change, negative = inhibition, usual class: inhibitors. hit rate 3% among 360,000; note: nearly all actives have a fitted effect of over 60% in size
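TGR 20 nM + NADPH 100 uM (dispensed conc.), cpd preinc 15 min RT; start with NADPH (500 uM addition) then DTNB (15 mM addition). Kinetic TNB absorbance, 405 nm filter. Four-parameter Hill fit across titration.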
* marks the source's active call; other numbers are inactive results; ? = inconclusive; . = no result given; [ ] = dose if it differs, or a comment. Only some compounds are listed: those with a hit (about 3.3% of all), similar ones and a draw of the others. Calls come from the whole dose curve; as a rule, active = well fitted curve in the direction sought with a large enough effect; inconclusive = small, poorly fitted or top-dose-only effect, or another doubt; inactive = no such curve, though single readings can be large; an effect the other way counts as inactive or inconclusive. Unless noted, % is set by controls: 0 for no effect and ±100 for the full control effect; potency is the fitted concentration of half-maximal effect.

SMILES | AmpC no deterg | AmpC detergent | Sm TGR inh
Cc1ccc(N2C(=O)[C@@H]3C(c4cccnc4)=NO[C@@H]3C2=O)c(C)c1 | -19.8% | -5.3% | ?
N#CCc1ccc(NC(=O)/C=C/c2ccc([N+](=O)[O-])o2)cc1 | -45.5% | -7.7% | 4.47µM*
COC(=O)c1ccccc1NC(=O)c1cc2nc(-c3ccccc3)cc(-c3ccccc3)n2n1 | . | 2.6% | 10.4%
CCOc1cc(/C=N/NC(=O)C(=O)NCc2ccc3c(c2)OCO3)ccc1OCC(=O)N1CCOCC1 | 38.3% | -9.9% | -15.0%
Cc1cccc(NC(=O)CN2C(=O)S/C(=C\c3cc(C)n(C)c3C)C2=O)c1 | -22.1% | -13.9% | ?
COc1ccc(OC)c(/C=N/NC(=O)CNC(=O)c2ccc(S(=O)(=O)N3CCOCC3)cc2)c1 | 38.6% | 0.4% | 4.8%
Fc1ccccc1CSc1ccc(-c2ccco2)nn1 | -34.8% | -7.7% | 31.6µM*
O=C(OCCCOC(=O)c1ccc([N+](=O)[O-])o1)c1ccc([N+](=O)[O-])o1 | -17.4% | ? | -18.1%
COc1ccc(CCNC(=O)C(=O)NCC(c2ccco2)S(=O)(=O)c2ccccc2)cc1OC (configuration not stated) | . | -0.5% | 12.6µM*
O=C(C1=C(O)C(=O)N(CCCN2CCOCC2)C1c1ccncc1)c1cc2ccccc2o1 (configuration not stated) | -35.8% | ? | 44.7µM*
NS(=O)(=O)c1cccc(NC(=O)COC(=O)c2ccccc2C(=O)c2ccccc2)c1 | -46.7% | -1.1% | -5.8%
O=C(O)C1C2C=CC(O2)C1C(=O)Nc1ccc(S(=O)(=O)Nc2ccccc2)cc1 (configuration not stated) | -29.4% | -9.3% | 6.31µM*
O=C(O)C1C2C=CC(O2)C1C(=O)Nc1ccc(S(=O)(=O)N2CCc3ccccc32)cc1 (configuration not stated) | -19.8% | -3.6% | 14.1µM*
COc1ccc(N2CCN(S(=O)(=O)CCNC(=O)C3CCCCC3)CC2)cc1 | 28.9% | -10.2% | -0.2%
CC1Oc2cc3c(-c4c(O)cc(O)c5c(O)c6c(cc45)OC(C)C(C)C6=O)c(O)cc(O)c3c(O)c2C(=O)C1C (configuration not stated) | 22.4µM* | ? | 31.6µM*
CCOc1ccc(-c2cc(NC(=O)Nc3ccc(Cl)cc3)c(C(=O)OC)s2)cc1 | . | 20.1% | 3.2%
COCCc1nn2c(=O)cc(COC(=O)c3ccc(OC)c(OC)c3)nc2s1 | . | -0.4% | -7.2%
CCc1ccc(C(C)NC(=S)NC2CCCCC2)cc1 (configuration not stated) | 22.6% | -5.4% | -5.1%
Cc1ccc(NC(=O)CSc2nc(O)cc(=O)n2C)cc1 | -33.2% | ? | 28.5%
COC(=O)C1=C(C)OC(N)=C(C#N)C1c1ccc(OC)c(CSc2ccccn2)c1 (configuration not stated) | 0.224µM* | 1.0% | ?
CN(Cc1ccc(Cl)cc1)C(=O)CCl | -15.2% | 0.7% | 1.78µM*
O=C(NCc1ccco1)c1cccs1 | -9.8% | 2.6% | 35.5µM*
Cc1c2cnn(CC(=O)NCCCN3CC(C)CC(C)C3)c(=O)c2c(C)n1Cc1ccccc1Cl (configuration not stated) | 100.8% | -3.5% | -8.5%
CCc1ccc(S(=O)(=O)NC(=S)NC2CCCCC2)cc1 | -23.4% | 7.1% | 12.6µM*
CCCN(CCC)CCCNC(=O)Cn1cnc2onc(-c3ccc(F)cc3)c2c1=O | . | 24.6% | 1.4%
SMILES | AmpC no deterg | AmpC detergent | Sm TGR inh
CC(N=Cc1cc([N+](=O)[O-])ccc1O)c1ccccc1 (configuration not stated) | -31.2% | -4.7% | -5.4%
O=C(CN1CCCN(Cc2ccccc2Cl)S1(=O)=O)NCc1ccccc1 | . | 11.9% | 6.9%
O=C(CSc1ccccn1)Nc1ccc(NC(=O)CSc2ccccn2)cc1 | -23.9% | -0.3% | .
CCCC(=O)Nc1ccc2nn(-c3ccc(CC)cc3)nc2c1 | . | -1.5% | -0.8%
C#CCOCCOCCOCCNc1nc(N2CCN(C(=O)[C@H]([C@@H](C)CC)n3cc([C@@H](N)Cc4ccc(O)cc4)nn3)CC2)nc(N2CCN(C(=O)[C@H](CCCCN)n3cc([C@@H](N)C(C)CC)nn3)CC2)n1 (some centres not stated) | 226.7% | 7.6% | -2.8%
Cc1[nH]c2ccc(Br)cc2c(=O)c1CN1CCCCCC1 | -6.1% | 0.4% | -1.2%
CCN1/C(=C/C(=O)c2ccco2)Sc2ccccc21 | -19.9% | -11.8% | 20µM*
O=C(Nc1ccc(F)cc1)c1cc(S(=O)(=O)Nc2ccc(F)cc2)cs1 | -40.6% | -9.4% | 17.4%
Cc1cc(S(=O)(=O)N2CCN(Cc3noc(CCC(=O)N4CCCCC4)n3)CC2)ccc1F | . | 1.4% | -15.5%
O=C(COc1ccc(Cl)cc1Br)N1CCN(c2ncccn2)CC1 | 60.1% | -12.6% | 0.7%
O=C(/C=C/c1ccc(-c2ccc(F)cc2)o1)N1CCCC1 | 78.7% | 1.7% | 35.5µM*
O=C(CCOc1ccccc1)Nc1ccccc1[N+](=O)[O-] | -21.3% | -7.0% | ?
C[C@H](NC(=O)C1CCN(S(=O)(=O)c2ccccc2)CC1)C(=O)NCc1ccc(Cl)c(Cl)c1 | 75.4% | -0.4% | 4.1%
Cc1cccn2c(=O)c(/C=C(\C#N)C(N)=O)c(Oc3ccccc3)nc12 | -4.6% | 2.2% | 31.6µM*
COc1cccc(NC(=O)NNC(=O)CCc2ccc(O)c(O)c2)c1 | -20.3% | -3.5% | ?
Cc1ccc(S(=O)(=O)NCCc2cn3nc(C)c(C)nc3n2)cc1C | -0.4% | 1.2% | -7.6%
O=C(Nc1cc(S(=O)(=O)N2CCCCC2)ccc1Cl)c1ccc(F)cc1 | -29.6% | -5.5% | -10.0%
Nc1nc(Sc2ccc(C(F)(F)F)cc2[N+](=O)[O-])n[nH]1 | -9.8% | -4.9% | 0.8%
CCOC(=O)C1CCN(Cc2c(O)c3ccccc3oc2=O)CC1 | -21.3% | -2.2% | -35.5%
CCCCc1nnc2c(N(C)S(=O)(=O)c3ccccc3)nc3ccccc3n12 | 6.0% | 6.7% | 5.2%
CCCn1c(C)cc(/C=C(\C#N)C(=O)OCC(=O)Nc2ccc(OC)c(Cl)c2)c1C | -41.5% | -4.9% | 3.2%
Cc1ccc(S(=O)(=O)CCC(=O)Nc2cc(Cl)ccc2-n2cncn2)cc1 | 1.8% | ? | 17.8µM*
CC(=O)/C(N=Nc1nc2c([nH]1)c(=O)n(C)c(=O)n2C)=C(\C)O | 73.7% | 1.6% | 22.1%
CCCCCCCCCCCNC(=O)c1ccoc1C | -24.8% | ? | 17.8µM*
N#Cc1ccc(CN2C(=O)c3ccccc3Sc3ccc(C(=O)OCc4ccco4)cc32)cc1 | . | 25.4% | -30.6%
Cc1nn(-c2ccc(F)cc2)c(Cl)c1/C=N/NC(=O)c1cccs1 | 28.2µM* | -1.1% | 0.3%
Cc1ccc(C(=O)OCn2ncc(Cl)c(Cl)c2=O)cc1 | -11.1% | -0.9% | 3.98µM*
